Data from PubChem BioAssay AID1566 (Sanford-Burnham Center for Chemical Genomics, 2009).
“And” between values parts separate entries of the source, which are not always exact repeats. Equal values may be shown once. About 1,800 (0.62%) of roughly 290,000 compounds were called active. What follows is part of a selection rich in actives, with near analogues and random picks from the rest. Values without a mark were called inactive. No stated cut-off is given here; in the data, active means inhibition above about 50%; inactive means the rest.

Assay: NOD2 signaling inhibitors, cell-based, luminescence, uHTS, HEK293 (AID 1566)
Details: HEK293 NOD2/NF-kB luciferase reporter, at 4 µM, stronger effect = higher value
`Cc1cnnn1-c1cccc([N+](=O)[O-])c1` showed an inhibition of -9.2%. Work on `CSc1ccccc1OCc1cc(C(=O)N2CCSCC2)no1` yielded an inhibition of -40.6%. Work on `COc1ccc(CCNC(=O)C2CCN(S(=O)(=O)c3ccc(-n4cnnn4)cc3)CC2)cc1OC` yielded an inhibition of 6%. `O=C1CCCN2N=C(SCC(=O)N3CCCCC3)SC2=N1` showed an inhibition of 5.8%. With `COc1ccc(-c2nn(C)c(=O)c3ccccc23)cc1NC(=O)COc1ccc(C)cc1` the inhibition was 53.6% (active). Work on `Cc1cc(C(=O)Nc2cccc(/C=C/C(=O)O)c2)c(C)o1` yielded an inhibition of 5.6%. In the case of `CCCCOCC(O)CN1CCN(C(C)=O)CC1` (stereo unspecified), the inhibition is reported as 10.9%. For `CCn1c(C)nc2cc(-c3nc4n(n3)Cc3ccccc3-4)ccc21`, the inhibition was 93% (active). `CCC(CC)COC(=O)C1=C(C)NC(=O)NC1c1cc(OC)ccc1OC` (stereo unspecified) gave an inhibition of -2%. `CC(C)Cn1c(=O)c(C(=O)Nc2ccccc2S(N)(=O)=O)c(O)c2ccccc21` gave an inhibition of 22.9%. In the case of `CCOc1cccc(/C=N/NC(=S)Nc2ccccc2[N+](=O)[O-])c1O`, the inhibition is reported as 64.7% (active). In the case of `Cc1cc(NC(=O)CSc2ccc3c(c2)OCCO3)no1`, the inhibition is reported as 14.9%. In the case of `O=C(COc1ccc(S(=O)(=O)NCc2ccccc2)cc1)NCC1CCCO1` (stereo unspecified), the inhibition is reported as -3%. `O=C(O)CCC(=O)N1N=C(c2ccco2)CC1c1cccs1` (stereo unspecified) showed an inhibition of 12.1%. `O=C(O)c1cccc(NC(=S)N/N=C/c2ccccc2OCc2ccc(Br)cc2)c1` gave an inhibition of 0.3%. In the case of `Cc1oc2ccc(OCc3cccc(Cl)c3)cc2c1C(=O)O`, the inhibition is reported as 9.4%. With `Cc1cc(OCC(=O)NCCCn2ccnc2)c2c(C)c(C)c(=O)oc2c1` the inhibition was -3.4%. Compound `C(=N\Nc1ccccn1)/c1ccc2c(c1)OCCO2` has an inhibition of -125%. Work on `COc1ccccc1NS(=O)(=O)c1cccc(C(=O)NN=C2CCCC2)c1` yielded an inhibition of 4.3%. For `COc1ccc(S(=O)(=O)NCc2cccnc2)cc1OC`, the inhibition was 6.9%. For `Fc1ccc2[nH]c3c(N4CCN(Cc5ccc6c(c5)OCO6)CC4)ncnc3c2c1`, the inhibition was 55.3% (active). `Cc1ccc(S(=O)(=O)Nc2ccc3nc(C)sc3c2)cc1` showed an inhibition of 29.3%. Compound `Cc1c(NP(=O)(Oc2ccccc2F)Oc2ccccc2F)c(=O)n(-c2ccccc2)n1C` has an inhibition of 7.9%. `O=C(COc1ccccc1)NN1C(=O)CSC1=S` gave an inhibition of 3.5%. For `COCCn1c(C)cc(C2=NNC(=NC3CC3)SC2)c1C`, the inhibition was 94% (active). With `O=C(NCCNc1ccnc2cc(Cl)ccc12)c1ccccc1F` the inhibition was 54.8% (active). For `COc1ccc(C(CNc2ncnc3sc(C)c(C)c23)N(C)C)cc1` (stereo unspecified), the inhibition was 69.8% (active). In the case of `CCOc1ccc(-c2[nH]ncc2-c2ccc(Cl)cc2)c(O)c1`, the inhibition is reported as 17.2%. With `Cc1sc2ncnc(NCC(O)c3ccc([N+](=O)[O-])cc3)c2c1C` (stereo unspecified) the inhibition was 51.7% (active). Work on `C=CCN=C1NN=C(c2ccc3c(c2)OCCO3)CS1` yielded an inhibition of 37.7%. With `O=C(c1ccc(Cn2c(=O)[nH]c3ccccc3c2=O)cc1)N1CCN(c2ccccn2)CC1` the inhibition was 15.4%. With `CC(=O)Nc1ccc(NC(=O)CN(C)S(=O)(=O)c2ccc3ccccc3c2)cc1` the inhibition was -3.2%. In the case of `Cc1ccc(NC(=S)N2CCC(NC(=O)c3ccccc3)CC2)cc1`, the inhibition is reported as 93% (active). Work on `O=S(=O)(Nc1cccc(-c2cn3cccnc3n2)c1)c1ccc(F)cc1` yielded an inhibition of 0.9%. With `CS(=O)(=O)N(CC(=O)Nc1cccc(Cl)c1)c1ccccc1Cl` the inhibition was -11.8%. With `OCCN(CCO)CC(O)COc1ccc(Br)cc1` (stereo unspecified) the inhibition was 19% and 15.4%. `C=CCn1c(C)cc(C2=NNC(=NCc3ccccc3)SC2)c1C` showed an inhibition of -78%. `CCCCCCc1cc2cc(C(=O)Nc3ccccc3)c(=O)oc2cc1O` showed an inhibition of -36.8%. In the case of `COC(=O)c1c(-c2cccs2)csc1NC(=O)CSc1ncnc2sc(C)c(C)c12`, the inhibition is reported as 51.2% (active). Compound `Cc1ccc(OCC(=O)O/N=C(\N)c2ccncc2)cc1C` has an inhibition of -6.1%. With `COc1ccc([N+](=O)[O-])c(S(=O)(=O)c2ccc(Cl)cc2)n1` the inhibition was 60.3% (active). Compound `CCCCNC(=S)N/N=C/c1cccc(OCC)c1O` has an inhibition of -5.1%. Compound `COc1ccc(Br)cc1/C=N/NC(=O)c1ccc(COc2ccc3c(c2)CCC3)o1` has an inhibition of -48.8%. For `O=C(NC1CCCCCCC1)c1cc(F)c(F)cc1Cl`, the inhibition was -57.3%. Compound `COc1ccc(NC(=O)c2sc3nc(N4CCOCC4)c4c(c3c2N)CCCC4)c(OC)c1` has an inhibition of 30.8%. `c1cncc(CNc2ncnc3sccc23)c1` gave an inhibition of 21.1%. Work on `COc1ccc(CNc2ncnc3c2[nH]c2ccccc23)cc1` yielded an inhibition of 23.3%. `COc1ccccc1CNC(=O)CCc1nnc2ccc(NCCCN3CCCC3=O)nn12` gave an inhibition of 12.8%. Compound `CC(C)c1ccc(NC(=O)c2ccccc2NC(=O)C2CC=CCC2C(=O)O)cc1` (stereo unspecified) has an inhibition of -9.6%. Compound `CC(C)(C)OC(=O)C(C)(C)O/N=C(\C(=O)O)c1csc(N)n1` has an inhibition of 12.5%. With `COc1cc(/C=C2/CC/C(=C/c3ccc(O)c(OC)c3)C2=O)ccc1O` the inhibition was -69.1%. Compound `CCN(CC)c1ccc2cc(C(N)=O)c(=O)oc2c1` has an inhibition of -17.6%. In the case of `COc1ccc(C(=O)c2cnc3ccccc3c2-c2ccccc2)cc1`, the inhibition is reported as 29.3%. With `O=C(CCCCCn1c(=S)[nH]c2ccc(N3CCOCC3)cc2c1=O)NCc1ccccc1` the inhibition was 29.5%. Compound `COc1ccc(/C=C2\SC(=S)N(CCC(=O)NC3C=CS(=O)(=O)C3)C2=O)cc1` (stereo unspecified) has an inhibition of 11.8%. For `COc1ccccc1NCC(=O)N/N=C/c1c(O)ccc2ccccc12`, the inhibition was 25%. With `COc1ccc(S(=O)(=O)N/N=C\c2ccc([N+](=O)[O-])o2)c(OC)c1` the inhibition was 52.1% (active). `COc1ccc(-n2ncc3c(N4CCC(C(N)=O)CC4)ncnc32)cc1` showed an inhibition of -46.4%. With `COc1cccc(CN2C(=O)C(C)N(C(=O)c3ccccc3)c3ccccc32)c1` (stereo unspecified) the inhibition was 51% (active). In the case of `O=C(Nc1ccc(N2CCCCC2)cc1)c1ccccn1`, the inhibition is reported as 69.8% (active). `O=C1c2[nH]nc(-c3ccccc3O)c2C(c2cccc(O)c2)N1Cc1ccco1` (stereo unspecified) showed an inhibition of 24.7%. Compound `O=C1/C(=C\c2cccc(O)c2O)SC(=S)N1Cc1ccccc1` has an inhibition of 7.8%. Work on `CC(C)(C)c1cc(-c2n[nH]c(=S)n2-c2ccc(Cl)cc2)n[nH]1` yielded an inhibition of 6.2%. For `Nc1cc(S(=O)(=O)O)cc([N+](=O)[O-])c1O`, the inhibition was 8.2%. Compound `CC(=O)N/C(=C\c1ccc2c(c1)OCO2)C(=O)NC(C(=O)O)c1ccccc1` (stereo unspecified) has an inhibition of 19.8%. With `CN(C)S(=O)(=O)c1cccc(NC(=O)c2cnccn2)c1` the inhibition was 6.9%. `Cc1ccccc1C(=O)Oc1cc(N)n(S(=O)(=O)c2ccccc2)n1` gave an inhibition of 5.8%. For `Cc1oc(-c2ccccc2)nc1CSc1nc2c(c(=O)[nH]1)CCC2`, the inhibition was 30.8%. In the case of `COc1ccc(C(O)(C(C)C)C(CN2CCOCC2)c2ccccc2)cc1` (stereo unspecified), the inhibition is reported as 8.6%. In the case of `O=C(CNC(=O)C1COc2ccccc2O1)N/N=C/c1ccc(O)cc1O` (stereo unspecified), the inhibition is reported as 8.2%. For `CCc1nc2ccccc2c(C(=O)OCC(=O)Nc2ccc(S(=O)(=O)N3CCOCC3)cc2)c1C`, the inhibition was -9%. In the case of `C=CCn1c(CSCc2ccccc2)nnc1SCC(=O)N1CCN(c2ccccc2)CC1`, the inhibition is reported as 0.4%. Work on `O=C(NNc1ccc(F)cc1)c1c(F)cccc1Cl` yielded an inhibition of -2.7%. In the case of `CN1C(=O)C2(C(C#N)=C(N)N(c3cc(Cl)cc(Cl)c3)C3=C2C(=O)CCC3)c2ccccc21` (stereo unspecified), the inhibition is reported as 53% (active). Work on `O=C(Nc1ccc(N2CCCCC2)cc1)c1cccnc1Cl` yielded an inhibition of -2.2%. `COc1cc(OC)c(OC)cc1CN1CCN(Cc2ccc(C(F)(F)F)cc2)CC1` showed an inhibition of 5.4%. Work on `COc1ccccc1C(=O)NCCC(=O)NCCOc1ccccc1` yielded an inhibition of 16.2%. For `O=C(N/N=C/c1ccccc1O)C1CC(=O)N(c2ccc(F)cc2)C1` (stereo unspecified), the inhibition was 59.3% (active). `CCOC(=O)N1CCN(C(=O)c2ccc3c(c2)NC(=O)/C(=C/c2ccccc2)S3)CC1` showed an inhibition of 9.6%. `CN1C(=O)/C(=C/c2ccccc2F)Sc2ccc(C(=O)NCC3CCCO3)cc21` (stereo unspecified) showed an inhibition of 17%. With `O=[N+]([O-])c1cc(Cl)ccc1NCCNc1ncc(C(F)(F)F)cc1Cl` the inhibition was 12.4%. Work on `Cc1ccc(OCC(=O)c2cc(C)n(CC(F)(F)F)c2C)c([N+](=O)[O-])n1` yielded an inhibition of 23%. With `Cn1c(NC2CCCCC2)cc(=O)n(C)c1=O` the inhibition was 15.2%. `CCOC(=O)CC1C(=O)NCCN1c1nc2c(C)cccn2c(=O)c1/C=C1\SC(=S)N(C(C)CC)C1=O` (stereo unspecified) gave an inhibition of 49%. Compound `COc1cc(S(=O)(=O)N2CCCCCC2)ccc1-n1cnnn1` has an inhibition of 7.9%. `COc1cc(NC(=O)CCS(=O)(=O)c2ccc3c(c2)n(C)c(=O)c(=O)n3C)cc(OC)c1` showed an inhibition of -1.3%. With `CCOC(=O)c1sc2ccccc2c1OC(=O)c1ccccc1` the inhibition was 27.7%. `Cc1cccc(OCC(=O)N/N=C2/SCC(=O)N2Cc2ccco2)c1` showed an inhibition of 14.5%. Compound `COc1cc(SC)ccc1C(=O)Nc1nccs1` has an inhibition of -159%. `COc1cccc(C(=O)O/N=C(\C)c2cnccn2)c1` showed an inhibition of 4.6%. Work on `CCOC(=O)c1cnc2nc(C)[nH]n2c1=O` yielded an inhibition of -11%. For `Oc1ccc(-c2nccc(-c3cccs3)n2)cc1`, the inhibition was -139%. With `OCCC1CN(Cc2cccn2-c2ccccn2)CCN1C1CCCCC1` (stereo unspecified) the inhibition was -19.4%. In the case of `COc1ccc(O)c(-c2[nH]ncc2C(=O)c2cccc(C)c2)c1`, the inhibition is reported as 9.9%. In the case of `O=C(NC1CCCCC1)C(c1ccc(F)cc1)N(Cc1cccs1)C(=O)CN1C(=O)c2ccccc2S1(=O)=O` (stereo unspecified), the inhibition is reported as 13.4%. For `O=C(NCCN1CCOCC1)c1ccccc1N1C(=O)[C@@H]2Cc3c([nH]c4ccccc34)C(c3ccccc3)N2C1=O` (stereo partly specified), the inhibition was 5.2%.
